# Assay results: the supplement of paper PMC3334620
# The full ranking holds about 33,000 sequences; the median of “E-score (-0.5 to 0.5)” is about -0.041, and the highest 2% start at about 0.37. For the sample, the highest values were picked, then their nearest neighbours and some sequences at random.
# Target: T1, Ecm22 (UniProt Q05958)
# T1 sequence: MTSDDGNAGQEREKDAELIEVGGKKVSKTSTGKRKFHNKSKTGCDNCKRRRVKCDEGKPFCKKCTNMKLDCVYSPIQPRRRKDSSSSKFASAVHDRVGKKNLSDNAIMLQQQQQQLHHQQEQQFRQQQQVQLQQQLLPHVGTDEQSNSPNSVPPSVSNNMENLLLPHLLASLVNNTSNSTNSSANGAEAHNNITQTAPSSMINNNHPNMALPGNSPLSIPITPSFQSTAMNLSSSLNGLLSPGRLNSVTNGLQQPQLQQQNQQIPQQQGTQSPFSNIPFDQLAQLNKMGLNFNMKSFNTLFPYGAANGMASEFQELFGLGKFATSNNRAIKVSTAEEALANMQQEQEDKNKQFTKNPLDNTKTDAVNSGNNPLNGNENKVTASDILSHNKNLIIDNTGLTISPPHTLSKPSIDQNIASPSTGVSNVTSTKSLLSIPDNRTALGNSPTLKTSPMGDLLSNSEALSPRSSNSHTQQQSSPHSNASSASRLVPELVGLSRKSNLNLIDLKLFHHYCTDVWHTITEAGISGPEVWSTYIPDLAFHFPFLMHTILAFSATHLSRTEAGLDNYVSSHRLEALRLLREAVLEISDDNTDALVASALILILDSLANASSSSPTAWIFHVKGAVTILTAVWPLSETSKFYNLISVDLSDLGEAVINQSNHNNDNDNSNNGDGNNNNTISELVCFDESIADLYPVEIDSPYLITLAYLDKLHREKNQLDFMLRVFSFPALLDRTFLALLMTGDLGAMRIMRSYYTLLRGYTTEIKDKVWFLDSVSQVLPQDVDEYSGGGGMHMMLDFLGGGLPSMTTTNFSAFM
# Test: PBM E-score (8-mer binding enrichment) (E-score (-0.5 to 0.5)); higher = stronger / more preferred TF binding
# Conditions: protein concentration: 200 nM; construct: GST-full length
# Procedure: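 Universal 'all 10-mer' protein binding microarrays (Agilent AMADID 015681) probed with GST-tagged S. cerevisiae TFs (full-length or DBD) made by in vitro transcription/translation (PURExpress), about 100-200 nM. Bound TF was detected with fluorescent anti-GST. Each ungapped 8-mer (which stands for itself and its reverse complement) is scored by the PBM enrichment score (E-score), a modified Wilcoxon-Mann-Whitney statistic from -0.5 to +0.5, computed with the Universal PBM Analysis Suite. Scale: above 0.35 generally sequence-specific binding.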
row,Sequence,PBM E-score
1,ACTACGAA,0.25
2,CGTCGTGC,0.177
3,AGCGAGCT,0.309
4,GGCATGAC,-0.121
5,AATCGTAC,0.458
6,ATCGTATG,0.438
7,ACGAGGCT,0.382
8,CTTCCGTA,0.319
9,AGCAGGGC,-0.0233
10,CCGACGCG,0.218
11,AACTCGTC,0.102
12,CCACGAGC,-0.0179
13,CCGCAACC,-0.176
14,GGGGTTAC,0.0772
15,ACGACTCG,0.39
16,GCTTGAGA,-0.0858
17,CCCCTCGG,0.266
18,GGACGATA,-0.213
19,GCCCGCAC,-0.0245
20,ACAGCCCT,-0.279
21,CGCCTTTC,0.0685
22,CCGTACGC,0.324

row,Sequence,PBM E-score
1,AACGATTC,0.377
2,ACTTCGTG,0.116
3,CCCGTAGA,-0.00351
4,CAGTCTAA,0.0425
5,CCGGTACG,0.448
6,CGTTTATA,0.426
7,ATTATACA,0.0593
8,CGTTAAGA,0.222
9,CGACAAAG,0.192
10,ACCGTATC,0.346
11,TAGATAAA,0.057
12,GATTTGAC,0.202
13,ACGAGCAG,0.383
14,ACGTTATG,0.163
15,CGCGTTAC,0.159
16,ACTTTGTG,0.118
17,AAACTCCG,-0.112
18,CCTCGTAG,0.41
19,AAGTCGTG,-0.0717
20,CACGTACC,0.285
21,ACGAAGCG,0.317
22,CTCGTAGC,0.449

row,Sequence,PBM E-score
1,CACTCGTC,0.0448
2,ACCTTTCA,-0.0376
3,ACGACCTA,0.384
4,AGTATATA,0.341
5,GACGAATA,0.0261
6,ACGTATAT,0.371
7,AACTTAGA,-0.0444
8,CACGTAAA,0.106
9,TAATCGTA,0.418
10,CGTAATGC,0.162
11,ACGAAGCA,0.378
12,AGAGAGAT,-0.163
13,ATTGTAGA,0.0824
14,CCGACCTA,0.0401
15,CCCGTTCA,0.267
16,GAACGATA,0.416
17,ACATGGGG,-0.282
18,CATTCCTC,0.0616
19,ATCTCACG,-0.0833
20,ATTGTACC,0.00485
21,CCACTGCC,-0.0201
22,AGGGTACA,-0.0565

row,Sequence,PBM E-score
1,GCTTACGA,0.386
2,GGTTTAAC,0.0725
3,CGGTCGTA,0.464
4,ACCCAGCG,-0.184
5,CTGTATAC,0.207
6,ACCGTCGA,-0.216
7,AGCTACGA,0.394
8,CACCAGCA,-0.028
9,AGTCCGGC,-0.138
10,AAAAACAG,-0.0439
11,CTCTAGAA,-0.201
12,GAAGTATC,0.0371
13,AGCGTACC,0.251
14,CAGGTACC,-0.126
15,GTAAAGCA,0.0968
16,CCTTTCAA,-0.203
17,GACCCGGA,-0.17
18,AGGAAGGG,-0.211
19,ATCATCAT,0.0455
20,GAAGAGAC,0.0183
21,TCCCCGGA,0.00406
22,ACCGAGGT,0.225
